From PubChem
Shown are actives, neighbours in structure and some others; about 9.5% of the full set was active somewhere.
NS1 inh: qHTS Assay for Inhibitors of Influenza NS1 Protein Function | Potency, µM (top dose mostly 46.1 µM), without a hit: at the highest dose activity, positive = more growth | AID 2326, 2010 | 270,000 tested, 0.4% active; note: actives are rising curves; nearly all actives have a fitted effect of over 50% in size
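In this qHTS, NS1 from influenza A is expressed in budding yeast, where it slows growth. Cells are switched from glucose to 2% galactose medium (pH 6.0, -URA), treated with compound, and growth recovery is read at OD600.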
Pf growth 48h: Primary qHTS for delayed death inhibitors of the malarial parasite plastid, 48 hour incubation. P. falciparum luciferase growth in erythrocytes, 48 h. Potency, µM (series often up to 28.7 µM), without a hit: top-dose activity change, negative = inhibition, most hits filed as inhibitors. 310,000 tested, 5.9% active; active = well fitted inhibition curve with a large enough effect; inconclusive = small, poorly fitted or top-dose-only effect, or another doubt; inactive = no such curve, though single readings can be large or run the other way; note: % is set by controls: 0 for no effect and ±100 for the full control effect
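Here the parasites carry a stable luciferase gene and grow inside erythrocytes in Albumax-based RPMI medium with compound for one erythrocytic cycle. Activity is scored as loss of luminescent signal.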
RE007 growth inh: qHTS Assay for Inhibitors of the HIV-1 protein Vpr; S. pombe RE007 Vpr strain, BacTiter-Glo ATP luminescence, 24 h; Potency, µM (top dose mostly 92.2 µM), for inactives: at the top dose activity change, negative = less growth, most hits filed as inhibitors; 360,000 tested, 0.21% active; AID 651644, 2012; active = well fitted falling curve with a large enough effect; inconclusive = small, poorly fitted or top-dose-only effect; inactive = no such curve, though single readings can be large or run the other way; note: % is set by controls: 0 for no effect and ±100 for the full control effect; nearly all actives have a fitted effect of over 50% in size
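Fission yeast RE007 carrying one integrated HIV-1 vpr copy, seeded at OD 0.01 in PMG+AL medium with 23 nL pinned compound. Grown 24 h at 30 degrees; viability read by BacTiter-Glo luminescence after 5 min.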
SARS PLP yeast: qHTS of Yeast-based Assay for SARS-CoV PLP; S. cerevisiae expressing SARS-CoV PLpro, growth rescue; Potency, µM (doses to about 32.9 µM), for inactives: at the top dose activity, positive = growth rescue, actives largely listed as activators; 330,000 tested, 0.19% active; AID 485353, 2010; note: 0% is about no effect; nearly all actives have a fitted effect of over 55% in size
Pf growth 96h: Primary qHTS for delayed death inhibitors of the malarial parasite plastid, 96 hour incubation. P. falciparum luciferase reporter growth, 96 h. Potency, µM (titrated, usually from 28.7 µM), without a hit: top-dose activity change, negative = inhibition, hits mostly inhibitors. 320,000 tested, 6.9% active. AID 504834, 2011; active = well fitted inhibition curve with a large enough effect; inconclusive = small, poorly fitted or top-dose-only effect, or another doubt; inactive = no such curve, though single readings can be large or run the other way; note: % is set by controls: 0 for no effect and ±100 for the full control effect
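Two-generation exposure (96 h) targets delayed-death phenotype. Reporter parasites carrying integrated firefly luciferase, in red cells at 2% hematocrit and 0.05% parasitemia final, kept at 37 C, 5% CO2; luminescence loss indicates inhibition.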
The depositor's hits bear a star; ? = inconclusive; · = no result given; [ ] = another dose, or the depositor's remark. Unless noted, calls come from the whole dose curve. Potency is the fitted concentration of half-maximal effect.

SMILES	NS1 inh	Pf growth 48h	RE007 growth inh	SARS PLP yeast	Pf growth 96h
COc1ccccc1C(=O)N1CCN(S(=O)(=O)c2ccccc2)CC1	-16%	3%	9%	0%	5%
O=C(NCCCN1CCc2ccccc2C1)C1CCN(c2nnc(-n3cccc3)s2)CC1	?	4.1µM*	-4%	2%	?
C=CC[C@H](CC(=O)N(CCO)Cc1ccccc1)C(=O)N[C@H](COC(=O)[C@@H](CC=C)CC(=O)OC(C)(C)C)Cc1c[nH]c2ccccc12	·	·	7%	5%	·
C[C@@H]1C[C@H]2[C@@H]3CCC4=CC(=O)C=C[C@]4(C)[C@@]3(Cl)[C@@H](O)C[C@]2(C)[C@@]1(OC(=O)c1ccco1)C(=O)CCl	·	1.9µM*	0%	·	2.1µM*
Cc1ccc(-c2nnc(-c3ccccc3)c(-c3ccccc3)n2)cc1	-26%	10%	-8%	-39%	?
O=C(Nc1ccc(NC(=O)N2CCN(c3ccccc3O)CC2)cc1)N1CCN(c2ccccc2O)CC1	-40%	?	6%	0%	5.9µM*
CCOC(=O)CSc1ncnc2c1sc1nc(N3CCOCC3)c3c(c12)CCCC3	5%	·	4%	7%	-12%
COc1ccccc1NS(=O)(=O)c1cccc(NC(=O)c2cncc(Br)c2)c1	·	·	14%	2%	·
CCNC(=O)C1CCCN(C(=O)c2ccc(F)c(Cl)c2)CC1 (stereo unspecified)	·	·	5%[18.4 µM]	·	·
O=C(/C=C/c1ccco1)Nc1ccc(Oc2ccc(Cl)cc2)cc1	-9%	8.3µM*	?	-9%	3%
O=C(O)C1C(c2ccccc2)c2ccccc2C(O)C1CO (stereo unspecified)	·	·	34%	·	·
Cc1ccc2oc(Nc3nc(-c4ccccc4)cc(=O)[nH]3)nc2c1	·	?	1%	0%	0.83µM*
C=C(C)COc1ccc(-c2nc(N)ncc2-c2ccc(OC)cc2)c(O)c1	-48%	?	·	-4%	-6%
O=C(/C=C\N1CCOCC1)c1ccc(Br)cc1	-98%	32%	-28%	-16%	?
Cc1cc(C)c(S(=O)(=O)Nc2ccccc2)c(C)c1	·	·	-12%	·	·
COc1cc(C)ccc1OCC(=O)NC1CCCCCC1	·	52%	-10%	-6%	86%
Cc1onc(-c2ccccc2)c1C(=O)N/N=C/c1cc(Br)c(Br)o1	8%	?	10%	-28%	13µM*
COc1ccc(N(C)C(=O)c2ccc3snnc3c2)cc1	2%	0%	-2%	9%	10µM*
COc1ccc(C(=O)N2CCC3(CC2)NCCc2[nH]cnc23)cc1	1%	-2%	15%	0%	33%
COc1c(C)cc(C(=O)C2CCCN(Cc3ccccn3)C2)cc1C (stereo unspecified)	1%	2.1µM*	-17%	0%	109%
CCCCn1c(N)c(N(CC(C)C)C(=O)CC2CCCCC2)c(=O)[nH]c1=O	·	?	-5%	0%	4%
CC(C)c1ccc(C(=O)CSc2n[nH]c(-c3ccncc3)n2)cc1	-221%	·	17%	-32%	2.6µM*
Cc1ccc(NC2=NC3(CCCC3)N=C(N)N2)c(C)c1	-6%	?	15%	1%	204%
CCN(CC)c1ccc(NC(=O)c2cccc(C)c2)cc1S(=O)(=O)Nc1ccccc1OC	24%	7.4µM*	?	-14%	2.9µM*
Cc1cc(C)cc(N(C(=O)c2sc(C)nc2C)C(C(=O)NCc2ccco2)c2ccccc2)c1 (stereo unspecified)	-5%	?	4%	2%	12µM*
SMILES	NS1 inh	Pf growth 48h	RE007 growth inh	SARS PLP yeast	Pf growth 96h
Cc1cc(C(=O)NCCCN2CCOCC2)n(-c2ccccc2)n1	1%	16%	1%	0%	-25%
Cc1nc2ccccc2n1C1CCN(Cc2nnnn2CCc2ccccc2)CC1	-18%	13µM*	8%	-1%	·
O=C(CSc1ccc2nnc(-c3ccccn3)n2n1)Nc1ccc2c(c1)OCO2	-4%	3.7µM*	14%	6%	1.9µM*
COc1ccc(C(=O)NCC(c2ccc(F)cc2)N2CCOCC2)cc1S(=O)(=O)N1CCCC1 (stereo unspecified)	-15%	?	1%	7%	10µM*
COc1cc(/C=N/NC(=O)C2COc3ccccc3O2)ccc1O (stereo unspecified)	0%	37%	-7%	0%	5%
CN(C)C(=O)O/N=C(\N)COc1ccc(C(C)(C)C)cc1	-82%	6.6µM*	-39%	-7%	12µM*
COc1ccc(CC(=O)Nc2nc(-c3ccncc3)cs2)cc1	3%	?	-2%	-3%	13µM*
CCNC(=S)N/N=C/c1cccc(/C=N/NC(=S)NCC)c1	4%	19%	4%	0%	0%
CCOC(=O)[C@]12CCCC=C1N(CCC1=CCCCC1)C(=O)[C@H](CC(=O)NCc1ccccc1)C2	·	·	2%	·	·
COC(=O)c1c(NC(=O)c2cccc(S(=O)(=O)N3CCN(C)CC3)c2)sc(C)c1C	·	?	-8%	9%	12µM*
COc1ccc(CN2C(=O)c3ccccc3C2=O)cc1C(=O)N(C)CC(=O)Nc1ccc(F)cc1	·	-22%	13%	0%	-27%
CCOC(=O)c1ccc(N(CC(=O)NC2CCCC2)C(=O)CNC(=O)c2ccco2)cc1	-18%	9.3µM*	-9%	-2%	7%
N#Cc1cnc(NN)nc1	·	10µM*	-9%	2%	?
CC(C)(C)NC(=S)N1CCC(C(=O)c2ccc(Cl)cc2)CC1	-2%	-14%	5%	3%	3.3µM*
Cc1c(NC(=O)C(C)C)cccc1-c1nc2ncccc2o1	-13%	5%	1%	?	9.3µM*
Cc1nnc2sc(SCC(=O)N3CCCCC3)nn2c1=O	4%	2.6µM*	6%	3%	0.83µM*
c1ccc(N2CCN(c3nc4ccccc4n4cnnc34)CC2)cc1	-4%	·	2%	3%	4.1µM*
COc1ccc(/C=N/O)cc1COc1ccc(NC(C)=O)cc1	6%	7%	4%	10%	7.4µM*
Cc1cc(-c2onc3ccc(Cl)cc23)ccc1O	20%	-11%	-1%	-3%	15%
COc1ccccc1N1CCN(C2CCCN(C(=O)CCn3cncn3)C2)CC1 (stereo unspecified)	3%	8%	-1%	6%	?
